# Test results as given in publication PMC4102417.
# Tested on: murine 3T3 fibroblasts
# Assay: primary screen, percent viability or growth; higher = less effect of the substance
# Protocol: Similarly, for measuring the cytotoxicity concentration (CC50) for 3T3 fibroblast cells, cultures were incubated with drugs for 72 hours and developed using Alamar Blue (Alamar Biosciences Inc, Sacramento, CA) as previously described.
row,Compound,Mammalian (3T3) cell % growth at 10 uM
1,CC(=O)[C@H]1CC[C@H]2[C@@H]3CC[C@H]4C[C@@H](O)CC[C@]4(C)[C@H]3CC[C@]12C,100%
2,CC1(C)C(=O)C2OC2C2(C)C1CC(O)C1(C)C2CCC2(C)C(c3ccoc3)OC(=O)C3OC321 (stereo not shown),77.3%
3,C=CC(C)(O)CCC1C(=C)CC(O)C2C(C)(C)CCCC12C (stereo not shown),74%
4,CCC1(O)C(=O)OCc2c1cc1n(c2=O)Cc2cc3cc(O)ccc3nc2-1 (stereo not shown),23.9%
5,COc1cc(/C=C/C(=O)N2CCC=CC2=O)cc(OC)c1OC,1%
6,C=CC(C)(O)CCC1C(=C)CC(OC(C)=O)C2C(C)(C)CCCC12C (stereo not shown),63.7%
7,Oc1ccc2c(c1)O[C@H](c1ccc(O)c(O)c1)[C@@H](O)C2,97.8%
8,CN1CCC(=C2c3ccccc3CCc3sccc32)CC1.O=C(O)CC(O)C(=O)O,86.5%
9,COc1ccc(-c2cc(=O)c3ccccc3o2)cc1OC,86.4%
10,NCCCCNCCCN,41%
11,CC[C@@]1([C@@H]2O[C@@H]([C@H]3O[C@@](O)(CO)[C@H](C)C[C@@H]3C)C[C@@H]2C)CC[C@H]([C@]2(C)CC[C@]3(C[C@H](O)[C@@H](C)[C@@H]([C@@H](C)[C@@H](OC)[C@H](C)C(=O)O)O3)O2)O1,41.3%
12,COC(=O)[C@H]1[C@H]2C[C@@H]3c4[nH]c5cc(OC)ccc5c4CCN3C[C@H]2C[C@@H](OC(=O)c2cc(OC)c(OC)c(OC)c2)[C@@H]1OC,100%
13,Clc1ccc(COC(Cn2ccnc2)c2ccc(Cl)cc2Cl)cc1 (stereo not shown),100%
